GCN5L2 inh = inhibitors of human GCN5L2 histone acetyltransferase. Potency, µM (series often up to 58.9 µM), hits mostly inhibitors. 0.21% of 390,000 active. AID 504327. GCN5L2 HAT assay, ThioGlo1 CoA-SH fluorescence
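qHTS, 1536-well. 20nM enzyme, pH 7.5 HEPES/EDTA/Tween-20 buffer; 15 min compound preinc., RT. Start: 75uM H3(1-25), 70uM AcCoA, 50uM ThioGlo1. Read Ex340/Em540 at t=0 (autofluorescence flag) and t=20 min.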
PI5P4K alpha inh = blocks human PI5P4K alpha kinase activity; P48426; PI5P4Kalpha enzyme, ADP-Glo luminescence, 60 min; active compounds read low; max response, %; 1.2% of 330,000 active; active means max response of -50% or lower; inconclusive means between -30% and -50%; inactive means -30% or higher; further: value at the top dose of about 77 µM
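Controls without substrate or without enzyme flank wells where PI5P4Kalpha converts substrate using 5 microM ATP (final). Incubation lasts 60 minutes at room temperature; ADP formed is read by ADP-Glo luminescence.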
Pin1 inhibitor = inhibitors of human Pin1; Q13526; Pin1 FP peptide displacement, HiFluor488, 10 min; Potency, µM (highest dose often 115 µM), usual class: inhibitors; 0.009% of 390,000 active; AID 504891; active means well fitted inhibition curve with a large enough effect in the polarisation, with a control signal flat, not every such curve was filed as active; inconclusive means small, poorly fitted or top-dose-only effect, or effect the other way, or a change in a side signal; inactive means no such curve, though single readings can be large or run the other way; the % refers to the polarisation
Target sequence (Q13526 whole entry, looked up): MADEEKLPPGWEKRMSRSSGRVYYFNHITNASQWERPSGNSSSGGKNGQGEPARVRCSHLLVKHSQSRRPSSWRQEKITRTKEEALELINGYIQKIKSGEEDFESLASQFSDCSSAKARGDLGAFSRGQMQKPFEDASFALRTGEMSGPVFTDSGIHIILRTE
Tb PGK inh = inhibitors of T. brucei phosphoglycerate kinase. P07378. PGK/GAPDH coupled, Kinase-Glo luminescence, 60 min. Potency, µM (highest dose often 57.5 µM), actives largely listed as inhibitors. 0.043% of 380,000 active; further: nearly all actives have a fitted effect of over 60% in size
Target sequence (P07378 whole entry, looked up): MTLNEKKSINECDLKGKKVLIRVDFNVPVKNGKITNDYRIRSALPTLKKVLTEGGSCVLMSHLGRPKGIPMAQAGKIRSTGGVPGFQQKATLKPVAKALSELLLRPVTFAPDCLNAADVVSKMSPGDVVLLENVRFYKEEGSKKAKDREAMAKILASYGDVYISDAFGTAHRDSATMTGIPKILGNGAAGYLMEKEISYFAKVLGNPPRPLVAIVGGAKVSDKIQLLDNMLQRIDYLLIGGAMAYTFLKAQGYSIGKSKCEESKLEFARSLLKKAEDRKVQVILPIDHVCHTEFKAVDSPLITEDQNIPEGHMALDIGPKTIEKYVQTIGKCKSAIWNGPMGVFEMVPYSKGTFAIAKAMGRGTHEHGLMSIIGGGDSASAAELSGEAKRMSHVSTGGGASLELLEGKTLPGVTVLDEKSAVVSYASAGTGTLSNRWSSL
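Luminescent ATP detection (Kinase-Glo Plus) follows a 60-minute room-temperature incubation, with wells lacking PGK as controls. Buffer: 100 mM TEA (pH 7.6), 5 mM MgCl2, 0.01% Tween-20. Coupling enzyme GAPDH (100 nM final) supplies unstable 1,3-BPG in-well.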
PI4K2A block = blocks human PI4K2A kinase activity | purified PI4K2A, ADP-Glo luminescence, 1 h; active compounds read low | AID 1346378 | activity change, negative = inhibition, % at 76.9 µM | Q9BTU6 | 0.13% of 420,000 active; in the data active means activity change below about -50%; inconclusive means mostly about -30% to -49%
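Compounds are screened against recombinant PI4K2A using PI as substrate and ATP, the latter dispensed at 300 microM. Reactions run one hour at ambient temperature before ADP-Glo detection; full inhibition defined by wells lacking enzyme.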
GoLoco inh red = RGS12 GoLoco-Gai1 interaction inhibition; P63096; Gai1:RGS12 GoLoco peptide FP, rhodamine, 10 min; Potency, µM (highest dose often 61.6 µM), hits mostly inhibitors; 0.44% of 230,000 active; active means well fitted inhibition curve with a large enough effect, not every such curve was filed as active; inactive means no such curve, though single readings can be large or run the other way; further: nearly all actives have a fitted effect of over 30% in size
Hits are given with their value; i = inactive; ? = inconclusive; nt = no result given. Sampled rows, rich in hits. Any-hit rate of the full collection: about 1.2%. Unless noted, the call rests on the fitted dose curve; in most records, active means well fitted curve in the direction sought with a large enough effect; inconclusive means small, poorly fitted or top-dose-only effect, or another doubt; inactive means no such curve, though single readings can be large; an effect the other way counts as inactive or inconclusive.

SMILES | GCN5L2 inh | PI5P4K alpha inh | Pin1 inhibitor | Tb PGK inh | PI4K2A block | GoLoco inh red
O=C(c1ccccc1)N1CCN(c2ccc([N+](=O)[O-])c(NCC3CCCO3)c2)CC1 (stereo unspecified) | i | i | i | i | i | i
CC(C)N1CCc2c(sc(NC(=S)NC(=O)c3ccccc3)c2C#N)C1 | i | -51.3 | ? | i | i | i
O=c1c2ccccc2nc(N/N=C/c2c(O)ccc3ccccc23)n1O | i | -78 | ? | i | i | i
CC1Cc2cc(S(=O)(=O)N(Cc3ccccc3)C(C)C)ccc2N1C(=O)C1CCC1 (stereo unspecified) | i | nt | i | i | i | nt
COc1cccc(NC(=S)NC(=O)/C=C/c2ccco2)c1 | i | -54.5 | i | i | i | nt
CNS(=O)(=O)c1ccc2nc(NC(=O)/C=C/c3ccco3)sc2c1 | i | ? | ? | i | -62 | i
CC(=O)Nc1ccc(NC(=S)NC(=O)/C=C/c2ccco2)cc1 | i | -64 | i | i | i | nt
Nc1cccc2c1C(=O)c1ccc(Cl)cc1C2=O | nt | i | i | i | i | nt
COc1cccc(/C(O)=C2/C(=O)C(=O)N(Cc3ccco3)C2c2ccncc2)c1 (stereo unspecified) | ? | i | i | i | i | i
O=C(NC(NC(=S)Nc1ccccc1C(=O)O)C(Cl)(Cl)Cl)c1ccccc1 (stereo unspecified) | i | -58 | i | i | i | i
Nc1c(C(=O)Nc2ccccc2)c2nc3ccccc3nc2n1-c1ccc(O)cc1 | i | i | i | i | i | i
C/C(=N\NC(=S)NC(C)C)c1ccc2c(c1)OCCO2 | i | i | i | i | i | i
N#Cc1cnn(-c2ccc(F)cc2)c1N | i | -52 | i | i | i | i
O=C(Nc1ccc(OC(F)(F)F)cc1)c1noc2c1CCCC2 | i | nt | i | nt | i | nt
O=C(CSc1nc2ccccc2c(=O)n1Cc1ccccc1)Nc1ccc(Br)cc1C(=O)O | ? | -75 | ? | i | i | nt
CN1CCN(C(=S)NC(=O)c2ccc(Cl)cc2)CC1 | i | -91 | i | i | i | i
O=C(CCN1C(=O)/C(=C\c2ccco2)SC1=S)Nc1ccc(C(=O)O)c(O)c1 | ? | -74.0 | ? | i | i | nt
Cc1cccc(Nc2c(-c3ccc(N4CCOCC4)cc3)nc3ncccn23)c1 | i | i | i | i | i | i
COc1cc(NS(=O)(=O)c2ccc(NC(=S)NC(=O)/C=C/c3ccco3)cc2)ncn1 | i | -56 | ? | 20µM | i | i
COc1cc(/C=C/C(=O)O)cc(S(=O)(=O)N(C)CCO)c1OC | i | i | i | i | i | i
CCCCN1CC(Br)C(=O)NC1=O (stereo unspecified) | nt | i | i | i | i | nt
O=C(NNc1nc(=O)c2cccnc2s1)c1ccccc1O | i | -68 | ? | i | i | i
CCN(CC)C(=O)c1[nH]cnc1C(=O)Nc1cccc(Cl)c1 | i | i | i | i | i | nt
O=C(CN1C(=O)NC2(CCCCC2)C1=O)Nc1nc2c(F)cc(F)cc2s1 | i | -50 | i | i | i | nt
COc1ccc(N2C3=C(C(=O)CC(C)(C)C3)C(c3cnn(C)c3)C3=C2CC(C)(C)CC3=O)cc1 | ? | i | i | i | i | i
SMILES | GCN5L2 inh | PI5P4K alpha inh | Pin1 inhibitor | Tb PGK inh | PI4K2A block | GoLoco inh red
O=C(Nc1cccc(-c2ccc(N3CCOCC3)nn2)c1)c1ccccc1Cl | i | i | i | i | i | nt
CC(OC(=O)C1CC1C)C(=O)Nc1ccc(Cl)cn1 (stereo unspecified) | i | i | i | i | i | nt
CCOCCCNC1=C(Cl)C(=O)c2ccccc2C1=O | i | -93 | i | i | i | 3.2µM
COc1cccc2c1C(=O)c1c(O)c3c(c(O)c1C2=O)C[C@@](O)(C(=O)CO)C[C@@H]3O[C@H]1C[C@H](N)[C@H](O)[C@H](C)O1 | i | i | i | i | i | 2.8µM
CCn1c(C)nc2cc(C(=O)N/N=C/c3cccc(OC)c3O)ccc21 | i | i | i | i | i | i
CN1OC[C@@H]2CN(S(=O)(=O)c3cccc4ccccc34)[C@H](c3ccc(-c4ccccc4)cc3)C[C@@H]21 | nt | i | nt | i | i | nt
CC(/C=C1\SC(=S)N(CCC(=O)Nc2cccc(C(=O)O)c2)C1=O)=C\c1ccccc1 | i | -76.7 | i | i | i | nt
N#C/C(=C\c1cn[nH]c1-c1ccc(Cl)cc1)C(=O)NCc1ccccc1 | i | i | i | i | i | i
N#Cc1ccc2c(=O)n(-c3ccccc3)sc2c1 | nt | -85 | nt | i | i | nt
Fc1ccc(-[n+]2nc(Nc3ccccc3)sc2-c2c3ccccc3cc3ccccc23)cc1 | i | -63 | i | i | i | nt
N#Cc1ccsc1NC(=O)CSc1nnnn1-c1ccc(O)cc1 | i | -61 | ? | i | i | i
O=C1CSC(=S)N1N=Cc1c(O)ccc2ccccc12 | nt | -73.1 | ? | i | i | nt
O=C(Nc1cccc(F)c1)N1CCCC2(CCN(C(=O)c3cnccn3)CC2)C1 | i | nt | nt | nt | nt | i
Cn1c(=O)n(-c2cccc(Cl)c2)c(=O)c2sc3ccccc3c21 | i | nt | i | i | i | nt
Nc1c(O)ccc2c1C(=O)c1ccccc1C2=O | i | -57 | ? | ? | i | i
CC1CCc2c(sc(NC(=O)CSc3ncn[nH]3)c2C#N)C1 (stereo unspecified) | i | i | i | i | i | i
COc1ccc(Nc2nc(-c3ccc(C)cc3)nc3ccccc23)c(OC)c1 | i | nt | i | i | i | nt
CCOC(=O)c1cc(=O)[nH]c2ccccc12 | i | i | i | i | i | i
CCSC1=NSC2=NC(=O)/C(=C\c3coc4ccccc4c3=O)C(=N)N12 | ? | -59 | ? | i | i | i
NC(=S)n1[nH]c(-c2ccc([N+](=O)[O-])cc2)c(N=Nc2ccccc2[N+](=O)[O-])c1=O | i | i | ? | i | i | i
COc1ccc(O)c(/C=N/NC(=S)Nc2cccc(S(=O)(=O)N(C)C)c2)c1 | i | -56 | i | i | i | i
CC12CC(O)C3c4ccc(O)cc4CCC3C1CC/C2=N\O (stereo unspecified) | i | i | i | i | i | nt
CCC(C)c1ccc(NC(=S)NCc2cccs2)cc1 (stereo unspecified) | i | nt | i | i | i | i
O=C(NCCc1ccccc1)c1ccc2nc(-c3ccco3)c(-c3ccco3)nc2c1 | ? | -63.3 | ? | i | i | i
CCC(=O)NC(c1cccs1)c1cc([N+](=O)[O-])c2cccnc2c1O (stereo unspecified) | i | i | i | i | i | i
Cc1cc(C(=O)NCc2cccnc2)cs1 | i | nt | i | i | i | i
Cc1cccc(C)c1NC(=O)CN1CCN(C(=O)CNC(=O)c2ccc(-c3ccccc3)cc2)CC1 | nt | i | nt | i | i | nt
CS(=O)(=O)N1CCN(c2ccc(NC(=O)c3ccccc3)cc2)CC1 | i | i | i | i | i | i

From PubChem BioAssay
